Screens deposited in PubChem BioAssay by Sanford-Burnham Center for Chemical Genomics.
A selection: hits, their analogues and other compounds. The true share with any hit is near 2.7%.
TAG inh = inhibitors of triacylglycerol accumulation, primary screen, cell-based, uHTS, fluorescence, H9c2. hit rate 0.66% among 230,000. inhibition, % at 12.5 µM. AID 651582, 2012. H9c2 cells, Nile Red lipid (TAG) fluorescence; cells loaded with 200 µM oleic acid;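 active means pattern-corrected inhibition of lipid staining of at least 50% with the nuclear-stain viability signal not falling by more than 50%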;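 further: 0% = DMSO wells and 100% = triacsin C control wells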
MPTP block = mitochondrial permeability transition pore inhibitors, primary screen, biochemical, isolated mouse mitochondria, absorbance; AID 602449, 2012; hit rate 1.4% among 360,000; inhibition, % at 10 µM; Ca2+ swelling absorbance, 30 min;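 active means inhibition of 50% or more, scaled per plate between neutral and stimulator controls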;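 further: 0% = DMSO wells given calcium and 100% = 1 mM EGTA wells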
NadD block = inhibitors of S. aureus NadD, primary screen, biochemical, colorimetric, uHTS. inhibition, % at 20 µM. hit rate 0.78% among 360,000. purified NadD enzyme, colorimetric absorbance read-out. Nicotinate-nucleotide adenylyltransferase NadD (Staphylococcus aureus N315); in the data active means inhibition above about 26%
aDG glyco up = activators of alpha-DG glycosylation, primary screen, uHTS, Pro5-aDG cells, AlphaScreen; alpha-DG glycosylation AlphaScreen (IIH6); 0% Pro5, 100% B10-LARGE cell signal; activation, % at 10 µM; hit rate 0.22% among 360,000; AID 624168, 2012;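 active means activation of at least 8% versus controls, or a plate z-score of at least 8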;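 further: Pro5 are CHO cells carrying HIG-tagged alpha-DG that lacks glycosylation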
NadD inh conf = inhibitors of S. aureus NadD, confirmation, biochemical, colorimetric, single concentration | hit rate 13% among 2,000 | inhibition, % at 20 µM | purified S. aureus NadD, colorimetric enzyme assay | shares compounds with NadD block | AID 624309, 2012; in the data active means inhibition mostly above about 42%, no sharp cut-off; inactive means mostly below about 42%
Numbers without * were called inactive; nt = not tested or not shown.

SMILES	TAG inh	MPTP block	NadD block	aDG glyco up	NadD inh conf
Cc1ccccc1/C=N/n1c(-c2cc(-c3ccccc3)n[nH]2)n[nH]c1=S	2.4	8.4	52.9*	0.0	22.2
CC1(C(=O)Nc2ccc3c(c2)OCO3)Cc2c(-c3ccc4c(c3)OCO4)ccnc2O1 (configuration not stated)	27.5	-0.5	0.0	-0.1	nt
Cc1ccc(NC(=O)c2ccc(OCC3CCCO3)cc2)cc1Cl (configuration not stated)	23.1	0.2	-5.1	0.5	nt
O=C(CSc1nnc(-c2ccc3c(c2)OCO3)o1)Nc1ncc(C(F)(F)F)cc1Cl	24.4	-11.3	34.4*	0.2	5.4
COc1ccc(-c2csc(Nc3ccc(S(N)(=O)=O)cc3)n2)cc1	nt	0.0	44.9*	0.6	47.3
Cn1c(-c2ccc(C=O)s2)nc2c3ccccc3c3ccccc3c21	-14.1	1.8	50.0*	0.2	11.4
Cc1ccc(Nc2nnc(SCC(=O)Nc3ncc(S(=O)(=O)c4ccc([N+](=O)[O-])cc4)s3)s2)cc1	nt	3.4	45.4*	-0.2	7.8
Cc1cc(C)nc(NS(=O)(=O)c2ccc(NC(=O)CN3C(=O)S/C(=C\c4ccccc4)C3=O)cc2)n1	nt	0.2	41.2*	-0.1	44.5
O=C(Nc1ccc(OC(F)(F)F)cc1)c1cc(S(=O)(=O)N2CCCCC2)ccc1N1CCOCC1	-10.7	1.1	-3.6	0.3	nt
CC(C)(C)c1ccc(C2CC2C(=O)N/N=C\c2cc3ccccc3nc2Cl)cc1 (configuration not stated)	4.0	20.1	35.6*	3.4	-0.8
O=C(CN1c2ccccc2Sc2ccccc21)N/N=C/c1ccc(Cl)cc1Cl	9.2	-0.8	20.9	-0.3	nt
CC(=O)Oc1ccc(-c2csc(Nc3ccc(S(N)(=O)=O)cc3)n2)cc1	23.4	1.7	-1.9	-0.2	nt
Cc1ccc(C(=O)Nc2nc(-c3cccnc3)cs2)o1	27.8	-0.2	1.5	-0.2	nt
Oc1ccc(C[C@H]2CNC(=S)N2C[C@H]2CCCN2C[C@H](Cc2ccccc2)N2C[C@H](Cc3ccc(O)cc3)N(CC3CCCCCC3)C2=S)cc1	nt	3.8	43.1*	0.1	13.6
COc1ccc(-c2cc(C(F)(F)F)nc(SCc3cccc(C(=O)O)c3)n2)cc1	nt	6.5	0.4	1.6	nt
O=C(CN1CCN(c2ncc(C(F)(F)F)cc2Cl)CC1)NCCNc1ncc(C(F)(F)F)cc1Cl	21.1	4.0	-1.2	0.0	nt
O=C(NCCc1ccc(F)cc1)c1cccc2c1C(=O)c1ccc(N3CCC(Cc4ccccc4)CC3)cc1S2(=O)=O	2.9	1.6	27.5*	0.4	4.8
CC(C)C[C@@H](CN1CCCC1CN1C(=S)NC[C@@H]1Cc1ccc(O)cc1)N1C[C@H](Cc2ccc(O)cc2)N(CC2CCCCC2)C1=S (some centres not stated)	130.2	0.6	54.3*	0.5	29.6
O=C(O)Cn1ccnc1[N+](=O)[O-]	-10.8	-1.8	-4.0	0.2	nt
Cn1cnnc1SCc1ccccc1	2.0	-6.3	-3.6	-0.1	nt
CCCCNC(=O)C(NC(=O)c1ccc(C)cc1)C(=O)c1ccccc1 (configuration not stated)	nt	2.1	nt	1.1	nt
COc1ccc(-n2cnnc2SCC(=O)Nc2ccccc2F)cc1	nt	-0.7	-4.5	-0.1	nt
Cc1ccc(NC(=O)c2ccc(=O)[nH]c2)cc1S(=O)(=O)N1CCCCCC1	3.4	-1.0	2.5	0.0	nt
Cc1cc(-c2cc(N)n(-c3ccccc3)n2)c(C)n1C1CCCC1	nt	0.3	32.4*	-0.4	12.5
COc1cc(/C=C2/N=C(c3ccccc3)OC2=O)c(F)cc1OCc1ccccc1	-7.7	3.0	38.8*	0.2	6.1
SMILES	TAG inh	MPTP block	NadD block	aDG glyco up	NadD inh conf
O=C(N/N=C/c1cccc([N+](=O)[O-])c1)c1nc2ccccc2c(=O)[nH]1	-9.0	4.7	-1.2	0.0	nt
COc1ccc(C2Nc3ccccc3C(=O)N2Cc2ccco2)cc1COc1ccc([N+](=O)[O-])cc1 (configuration not stated)	12.0	-1.5	8.5	0.8	nt
CC(C)c1ccc(Nc2nnc(SCC(=O)Nc3ncc(S(=O)(=O)c4ccc([N+](=O)[O-])cc4)s3)s2)cc1	5.9	1.2	36.3*	0.0	9.0
N#CCn1cc(/C=N/NC(=O)c2cc3c(ccc4ccccc43)o2)c2ccccc21	26.0	0.6	31.2*	0.0	23.8
O=C(NC1CCCCC1)NC1C2CC3CC(C2)CC1C3 (configuration not stated)	nt	-0.7	3.0	0.1	nt
CCC(C)c1ccc2oc(-c3ccc(NC(=O)c4ncn[nH]4)cc3)nc2c1 (configuration not stated)	nt	0.6	16.1	0.9	nt
O=c1c2ccccc2sn1-c1ccc(S(=O)(=O)N2CCCCC2)cc1	nt	-3.2	31.3*	-0.2	11.6
O=c1[nH]c2ccc(Cl)cc2c(-c2ccccc2)c1SC(=S)N1CCOCC1	-12.8	-5.4	40.3*	0.3	-8.1
O=C(NCc1ccco1)c1cccc2c1C(=O)c1ccc(N3CCC(Cc4ccccc4)CC3)cc1S2(=O)=O	-11.7	1.5	39.0*	0.8	5.3
CC(C)C[C@H]1CNC(=O)C(=O)N1C[C@@H]1CCCN1C[C@H](Cc1ccc(O)cc1)N1C[C@H](Cc2ccccc2)N(CC2CCCCCC2)C(=O)C1=O	nt	-3.0	33.8*	-0.2	37.3
COc1ccc(NC(=O)N2CCCC(c3nc(-c4ccc(OC)cc4)no3)C2)cc1 (configuration not stated)	nt	10.9	-5.5	0.7	nt
COc1ccc(-c2nn(Cc3ccccc3)cc2C(=O)N2CCN(c3ncccn3)CC2)cc1	-28.7	-3.3	2.5	0.1	nt
COc1cccc(=O)c2c(C)n(CC(=O)c3ccccc3)c(C)c12	-2.5	1.1	44.7*	-0.2	25.4
CC1(C)CC(=O)C2=C(C1)NC1=C(C(=O)c3ccccc31)C2c1ccc(O)cc1 (configuration not stated)	8.5	5.7	1.2	-0.1	nt
CCc1cccc(NC(=O)COC(=O)C2COc3ccccc3O2)c1 (configuration not stated)	12.5	0.3	-12.6	-0.2	nt
CC(C)c1ccc2oc(-c3ccc(NC(=O)c4ncn[nH]4)cc3)nc2c1	nt	2.7	38.7*	0.9	8.7
CCOc1ccc(S(=O)(=O)Nc2ccc(C(=O)N/N=C/c3c(C)nn(-c4ccccc4)c3N3CCCC3)cc2)cc1	-16.4	0.8	33.3*	0.2	23.8
CN(C(=O)COC(=O)c1ccc2c(c1)OCO2)c1c(N)n(Cc2ccccc2)c(=O)[nH]c1=O	-7.9	-1.7	-4.6	0.2	nt
Oc1ccc(C[C@H]2CN([C@@H](Cc3cccc(O)c3)CN3CCC[C@@H]3CN3C(=S)NC[C@@H]3Cc3ccccc3)C(=S)N2CC2CCCCC2)cc1	nt	0.4	43.6*	1.5	32.8
COc1cc(OC)cc(-c2c(-c3cccs3)c3cc(-c4ccc(OCc5ccccc5)cc4)ccc3n2C)c1	-23.3	0.9	46.3*	-0.2	-4.6
